Assay results taken from PubChem BioAssay AID1159580 (chemical genetic matrix, 2015).
About 2,000 (36%) of roughly 5,500 compounds were called active. Inconclusive results (about 18%) are left out. No stated cut-off is given here; in the data, active means normalized growth mostly below about 0.91 (no sharp cut-off); inconclusive means no clear call, values can overlap the other calls; inactive means mostly above about 0.92. This is one part of the list.

Test: chemical genetic growth profiling, strain panel (AID 1159580);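 further: tested at 20 µM; growth read once vehicle control cultures reached saturation at 30 °C; 1 = growth at the plate median or of vehicle wells; lower values mean less growth of the strain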
Conditions: S. cerevisiae deletion strains, growth OD
[1] = locus YDL101C, strain DUN1, hits give low values
[2] = locus YHR030C, strain SLT2, hits give low values

Measured: normalized growth

COc1cc(C2CC(=S)Nc3ccccc3S2)cc(OC)c1OC (stereo not given)
inactive: locus YAR019C, strain CDC15, hits give low values 0.99 | locus YBL105C, strain PKC1, hits give low values 0.986 | locus YBR135W, strain CKS1, hits give low values 0.993 | locus YBR136W, strain MEC1, hits give low values 0.992 | locus YBR160W, strain CDC28, hits give low values 1 | locus YDL017W, strain CDC7, hits give low values 0.998 | locus YDL028C, strain MPS1, hits give low values 0.981 | [1] 0.987 | locus YDL108W, strain KIN28, hits give low values 0.978 | locus YDL132W, strain cdc53, hits give low values 0.999 | locus YDL214C, strain PRR2, hits give low values 0.923 | locus YDR052C, strain DBF4, hits give low values 0.995 | locus YDR054C, strain cdc34, hits give low values 0.986 | locus YDR226W, strain ADK1, hits give low values 0.99 | locus YDR477W, strain SNF1, hits give low values 0.969 | locus YER123W, strain YCK3, hits give low values 0.881 | locus YER133W, strain GLC7, hits give low values 0.941 | locus YFL009W, strain cdc4, hits give low values 0.988 | locus YFL029C, strain CAK1, hits give low values 0.988 | locus YFR003C, strain YPI1, hits give low values 0.99 | locus YFR019W, strain FAB1, hits give low values 0.945 | locus YFR028C, strain CDC14, hits give low values 0.993 | locus YGR040W, strain KSS1, hits give low values 0.94 | locus YGR052W, strain FMP48, hits give low values 1.02 | locus YGR092W, strain DBF2, hits give low values 0.94 | [2] 1.07 | locus YHR079C, strain IRE1, hits give low values 1.04 | locus YHR082C, strain KSP1, hits give low values 1.06 | locus YHR205W, strain SCH9, hits give low values 0.974 | locus YIL147C, strain SLN1, hits give low values 0.98 | locus YJL095W, strain BCK1, hits give low values 1.08 | locus YJL128C, strain PBS2, hits give low values 0.942 | locus YJL157C, strain FAR1, hits give low values 0.928 | locus YJR016C, strain ILV3, hits give low values 1 | locus YJR066W, strain TOR1 (second series), hits give low values 0.937 | locus YJR066W, strain TOR1, hits give low values 1.08 | locus YKL048C, strain ELM1, hits give low values 0.975 | locus YKL067W, strain YNK1, hits give low values 0.946 | locus YKL101W, strain HSL1, hits give low values 0.951 | locus YKL193C, strain SDS22, hits give low values 0.994 | locus YKL203C, strain TOR2, hits give low values 1.03 | locus YLR113W, strain HOG1, hits give low values 1 | locus YLR133W, strain CKI1, hits give low values 0.978 | locus YLR403W, strain SFP1, hits give low values 0.967 | locus YML070W, strain DAK1, hits give low values 0.914 | locus YMR001C, strain CDC5, hits give low values 0.993 | locus YMR205C, strain PFK2 (second series), hits give low values 0.95 | locus YMR277W, strain FCP1, hits give low values 0.999 | locus YNL006W, strain LST8, hits give low values 0.994 | locus YNL020C, strain ARK1, hits give low values 0.961 | locus YNL161W, strain CBK1, hits give low values 0.995 | locus YNL183C, strain NPR1, hits give low values 1.06 | locus YNL207W, strain RIO2, hits give low values 0.987 | locus YNL222W, strain SSU72, hits give low values 0.974 | locus YNL307C, strain MCK1 (second series), hits give low values 0.963 | locus YOL078W, strain AVO1, hits give low values 0.985 | locus YOL136C, strain PFK27, hits give low values 0.939 | locus YOR061W, strain CKA2, hits give low values 0.944 | locus YOR119C, strain RIO1, hits give low values 1.01 | locus YOR231W, strain MKK1, hits give low values 1.03 | locus YOR329C, strain SCD5, hits give low values 0.999 | locus YPL031C, strain PHO85, hits give low values 0.953 | locus YPL153C, strain RAD53, hits give low values 0.945 | locus YPL204W, strain HRR25, hits give low values 0.962 | locus YPL209C, strain IPL1, hits give low values 0.983 | locus YPL256C, strain CLN2, hits give low values 1.05 | locus YPR025C, strain CCL1, hits give low values 0.994 | locus YPR106W, strain ISR1, hits give low values 0.992 | locus YPR111W, strain DBF20, hits give low values 0.981 | strain NNK1, hits give low values 0.988 | strain TSCII, hits give low values 0.999

COC(=O)c1cc(OC)c(OC)cc1NC(=O)Nc1cc(Cl)cc(Cl)c1
inactive: locus YAL013W, strain DEP1, hits give low values 0.991 | locus YBR229C, strain ROT2, hits give low values 0.998 | [1] 1.02 | locus YDL134C, strain PPH21, hits give low values 0.979 | locus YDR150W, strain NUM1, hits give low values 0.916 | locus YEL061C, strain CIN8, hits give low values 1.02 | locus YGR078C, strain PAC10, hits give low values 1.01 | [2] 0.868 | locus YHR087W, strain rtc3, hits give low values 1.02 | locus YJL187C, strain SWE1, hits give low values 1.03 | locus YJR043C, strain POL32, hits give low values 0.959 | locus YJR075W, strain HOC1, hits give low values 0.982 | locus YKL190W, strain CNB1, hits give low values 1.01 | locus YLR039C, strain RIC1, hits give low values 1.01 | locus YLR058C, strain SHM2 (second series), hits give low values 1.01 | locus YLR085C, strain ARP6, hits give low values 0.973 | locus YLR262C, strain YPT6, hits give low values 0.972 | locus YML094W, strain GIM5, hits give low values 0.998 | locus YMR219W, strain ESC1, hits give low values 1.02 | locus YMR263W, strain SAP30, hits give low values 0.978 | locus YMR307W, strain GAS1, hits give low values 1.05 | locus YNL153C, strain GIM3, hits give low values 1.02 | locus YNL298W, strain CLA4 (second series), hits give low values 0.969 | locus YNL322C, strain KRE1, hits give low values 1.02 | locus YNR030W, strain Alg12, hits give low values 0.978 | locus YOL006C, strain TOP1, hits give low values 1.05 | locus YPL055C, strain LGE1, hits give low values 1.08 | locus YPL241C, strain CIN2, hits give low values 0.998 | locus YPR135W, strain CTF4, hits give low values 0.926
